# SMN2 splice up: qHTS Assay for Enhancers of SMN2 Splice Variant Expression; HEK293 SMN2-luciferase splicing reporter, luminescence, 30-36 h; Potency, µM (highest dose often 46.1 µM), inactives show at the highest dose activity change, positive = activation, actives largely listed as activators; 210,000 tested, 2.8% active; note: % of control where 0% means no effect; nearly all actives have a fitted effect of over 55% in size
#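 HEK293 cells carry an SMN2 minigene-luciferase reporter in which exon 7 inclusion puts luciferase in frame. Cells were seeded at 2000 cells/well, attached for 10-12 hours, then exposed to compounds for 30-36 hours at 37C before ONE-Glo luminescence.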
# Rab9 prom act: qHTS Assay for Rab9 Promoter Activators; Huh7 Rab9 promoter-luciferase reporter, luminescence, 24 h; Potency, µM (doses to about 9.22 µM), for the others: top-dose activation, negative = inhibition, most hits filed as activators; 320,000 tested, 2.8% active; AID 485297, 2010; note: % of control where 0% means no effect; nearly all actives have a fitted effect of over 60% in size
#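 Steps: seed 1500 Huh7 Rab9-luc cells per well, rest 2 h at 37 °C; add compound in DMSO; incubate 24 h; add luciferase reagent, 10 min ambient; read luminescence.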
# KinaseGlo FLuc: Counterscreen for Luciferase (Kinase-Glo TM) Inhibition | Luciferin 4-monooxygenase (Photuris pensylvanica), Q27757 | Kinase-Glo luciferase, ATP luminescence, 8 min | Potency, µM (titrated, usually from 38.3 µM), for inactives: top-dose activity change, negative = inhibition, usual class: inhibitors | 200,000 tested, 0.28% active | AID 1379, 2008; note: % is set by controls: 0 for no effect and ±100 for the full control effect; nearly all actives have a fitted effect of over 60% in size
#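 Recombinant Kinase-Glo luciferase, 10 uM ATP (linear range), luciferin; imidazole pH 7.2 / KCl / MgCl2 / Tween / BSA buffer; 8 min RT; luminescence.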
# NPC1 prom act: qHTS Assay for NPC1 Promoter Activators. Potency, µM (doses to about 9.22 µM), for the others: at the top dose activation, actives largely listed as activators. Huh7 NPC1 promoter luciferase reporter, 24 h. AID 485313, 2010. 320,000 tested, 2.4% active; note: % of control where 0% means no effect; nearly all actives have a fitted effect of over 60% in size
#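 Luciferase expression driven by the NPC1 promoter was measured in stably transfected Huh7 cells after a 24 h compound incubation, using a luciferase reagent and a luminescence read.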
# FLuc counter: qHTS profiling assay for firefly luciferase inhibitor/activator using purifed enzyme and Km concentrations of substrates (counterscreen for miR-21 project). Luciferin 4-monooxygenase (Photinus pyralis), P08659. purified FLuc, Km substrates, luminescence inhibition. Potency, µM (titrated, usually from 57.5 µM), without a hit: at the highest dose activity change, negative = inhibition, hits mostly inhibitors. 360,000 tested, 6.9% active. AID 588342, 2011;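 note: plate controls were vehicle for no effect and reference inhibitor for full effect; nearly all actives have a fitted effect of over 55% in size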
# Target sequence (P08659 whole entry, looked up): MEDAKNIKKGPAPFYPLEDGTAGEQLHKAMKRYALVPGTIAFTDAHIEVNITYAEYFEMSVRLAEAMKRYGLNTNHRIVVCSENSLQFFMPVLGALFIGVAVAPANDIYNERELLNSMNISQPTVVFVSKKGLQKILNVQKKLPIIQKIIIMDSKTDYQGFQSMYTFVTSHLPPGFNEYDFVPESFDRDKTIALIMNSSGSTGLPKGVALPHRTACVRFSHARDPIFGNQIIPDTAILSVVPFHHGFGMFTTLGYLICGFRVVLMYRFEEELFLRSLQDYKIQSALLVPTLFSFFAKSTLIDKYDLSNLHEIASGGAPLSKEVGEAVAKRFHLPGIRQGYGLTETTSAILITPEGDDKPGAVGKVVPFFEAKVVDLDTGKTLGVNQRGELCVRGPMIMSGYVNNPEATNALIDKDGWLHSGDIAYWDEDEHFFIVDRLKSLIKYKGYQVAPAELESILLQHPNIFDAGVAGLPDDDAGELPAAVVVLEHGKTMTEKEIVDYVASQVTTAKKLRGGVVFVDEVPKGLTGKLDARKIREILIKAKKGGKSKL
#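 Purified P. pyralis luciferase, 10 nM final, with Km-level 10 uM D-luciferin and 10 uM ATP in 50 mM Tris acetate pH 7.5, 10 mM Mg acetate, 0.01% Tween-20, 0.05% BSA; 6-point qHTS titration about 60 µM downward; luminescence read.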
# ELG1 genotoxic: qHTS screen for small molecules that induce genotoxicity in human embryonic kidney (HEK293T) cells expressing luciferase-tagged ELG1 | Potency, µM (doses to about 46 µM), for inactives: at the highest dose activity change, positive = activation, actives largely listed as activators | AID 504466, 2011 | HEK293T ELG1-luciferase reporter, luminescence, 16 h | 330,000 tested, 1.3% active; note: % of control where 0% means no effect; nearly all actives have a fitted effect of over 60% in size
#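 16 hr compound incubation (37 °C, 5% CO2) of HEK293T cells carrying luciferase-tagged ELG1; luciferase then measured by ONE-Glo luminescence after 30 min at RT.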
# Starred values were filed as active, the others as inactive; u = inconclusive; x = not tested or not shown; [ ] = remark or other dose. An excerpt weighted towards active compounds, which were near 7.5% of everything screened. Calls come from the whole dose curve; as a rule, active = well fitted curve in the direction sought with a large enough effect; inconclusive = small, poorly fitted or top-dose-only effect, or another doubt; inactive = no such curve, though single readings can be large; an effect the other way counts as inactive or inconclusive. Potency is the fitted concentration of half-maximal effect.
SMILES,SMN2 splice up,Rab9 prom act,KinaseGlo FLuc,NPC1 prom act,FLuc counter,ELG1 genotoxic
Cc1[nH]c(-c2ccc(F)cc2)cc1C(=O)N1CCN(c2cccc(Cl)c2)CC1,x,-7%,x,0%,-1%,-4%
C=CCc1cc(Cl)ccc1OCCN1CC(C)OC(C)C1 (stereo not given),-7%,-1%,-2%,-2%,2%,-7%
C=CC(C)N1C(=O)S/C(=C\c2ccc(N3CCOCC3)cc2C)C1=O (stereo not given),-38%,u,1%,u,11µM*,u
Cc1ccc(C)c(S(=O)(=O)c2nnn3c2nc(NC(C)C)c2sccc23)c1,x,x,x,x,-9%,x
Nc1nc(NCc2ccco2)nc(Nc2ccc(F)cc2)c1[N+](=O)[O-],x,0%,x,-3%,0%,2%
Cc1ccc(OCCSc2nc(N)cc(N)n2)cc1,x,1.8µM*,10%,3.2µM*,24µM*,u
CCn1c(SCC(=O)N2CCCCC2C)nc2c1c(=O)n(C)c(=O)n2C (stereo not given),x,-2%,x,0%,-1%,-13%
COc1ccc(C)cc1NC(=O)C(c1ccccc1)N1CCNC(=O)C1 (stereo not given),4%,-1%,7%,0%,0%,0%
Cc1ccc(C(=O)/C=C/c2ccccc2)o1,-22%,-4%,-8%,-4%,2.4µM*,-1%
O=C(O)c1cc(N/N=C/c2ccc3c(c2)OCO3)ccc1Cl,4.5µM*,0.1µM*,-2%,0.28µM*,0.76µM*,u
CCN(CC(=O)Nc1ccccc1C(F)(F)F)C(=O)c1ccc2[nH]c3c(c2c1)CC(C)CC3 (stereo not given),x,-5%,x,1%,-15%,-22%
COc1ccc(C(=O)COC(=O)c2ccc(NC(=O)c3ccccc3)cc2)cc1,7%,-3%,-2%,-6%,1%,19%
CCCOc1ccc(CC(=O)NCCc2ccccc2)cc1OC,x,4%,x,-5%,-1%,0%
Cc1ccc(NC(=O)c2noc3c2CCC3)cc1C,2.8µM*,0.63µM*,-22%,3.2µM*,2.4µM*,u
O=C(NCc1ccc(F)cc1)C(=O)NCC(c1ccco1)S(=O)(=O)c1cccs1 (stereo not given),x,x,x,x,5%,x
Cc1c(Cl)sn(-c2ccc(Cl)cc2)c1=O,-99%,-39%,-2%,-24%,8.5µM*,1%
O=S(=O)(c1ccc2c(c1)OCCO2)N1CCN(S(=O)(=O)c2ccc3c(c2)OCCO3)CC1,x,0.4µM*,x,0.35µM*,0.6µM*,x
Cc1cc(N/N=C/c2ccc(F)cc2)nc(NCc2ccccc2)n1,x,1%,x,15%,11µM*,1%
O=C(O)Cc1ccc(NC(=O)Nc2ccc(Br)cc2)cc1,x,-10%,-1%,3%,6.7µM*,0%
CCc1nnc(N/N=C/c2ccccc2Cl)n1N,-5%,-5%,4%,2%,-24%,3%
CCC1=C2CC[C@H]3C(=O)N(c4ccccc4)C(=O)[C@H]3[C@H]2[C@@]2(C)C(=O)N(Cc3ccccc3)C(=O)N2C1=O,-1%,x,-8%,x,x,x
CC(C)CC(=O)Nc1ccc(-c2nnn(CC(=O)NCc3ccco3)n2)cc1,u,u,2%,u,11µM*,u
Cc1ccccc1C1CC(=O)Oc2cc(C)c(Br)c(C)c21 (stereo not given),x,x,0%[39.9 µM],x,x,x
c1ccc(-c2ccc(-c3csnn3)cc2)cc1,u,2µM*,-6%,2.2µM*,u,13%
Cc1cccc(NC(=O)CSc2nnc(-c3n[nH]c4ccccc34)o2)c1,u,23%,3%,19%,1%,7%

# Screening results: PubChem, National Center for Advancing Translational Sciences (NCATS)
